# According to ChEMBL document CHEMBL3988442, “University of Dundee, Small-Polar-MMV Screening Library” (2021):
# Molecular target: AMP-activated protein kinase, AMPK (Homo sapiens) (UniProt P54646+O43741+P54619+Q9UGJ0+Q9Y478+Q13131+Q9UGI9)
# Experiment: AMP-dependent Kinase enzyme assay. An in vitro enzyme assay that detects ADP turnover that is directly proportional to AMPK activity. This uses naive AMPK that is activated during the assay with MK-8722
# Format: functional
# Design: scale not given: direction of the effect not stated beside the values
# Settings: 30 µM
row,SMILES,Percent Effect
1,Cc1cccc(N2CC[C@@H]3CN(C(=O)c4ccco4)CCO[C@@H]3C2)n1,10.8%
2,CCC1=N[C@@]2(CC[C@@H]3CN(CC(=O)N(C)C)C[C@@H]32)C(=O)N1CC1CC1,3.24%
3,CCCC(NC(=O)c1ccc(OC)cc1F)c1nnn[nH]1 (stereo not given),-8.28%
4,Cc1noc(C(C)N2CCN(CC(=O)N3CCOCC3)CC2)n1 (stereo not given),-3.04%
5,c1ccc(CN2CCCC2Cn2cncn2)nc1 (stereo not given),3.76%
6,O=C(c1ccno1)N1CC[C@@H]2O[C@@H](COCCN3CCCC3)CC[C@@H]21,1.12%
7,CCOc1ccnc(N2CCN(C(=O)c3cccnc3O)CC2)n1,-4.02%
8,CC(C)(C(=O)NCC(N)=O)c1ccccc1F,-0.917%
9,CCOc1ncccc1C(=O)N(C)Cc1ncc(C)c(OC)c1C,5.97%
10,Cc1cccc(C(=O)N2C[C@@H]3CCN(c4cccnc4)C[C@@H]3C2)c1,9.98%
11,CC(OCC(F)(F)F)C(=O)Nc1ccc(-n2cncn2)nc1 (stereo not given),24.5%
12,Cc1noc(C)c1-c1cncc(C2CCCN2Cc2ccncc2)n1 (stereo not given),12%
13,C=C(C)CN(Cc1cccc(O)c1)C1CCC(O)CC1 (stereo not given),-0.588%
14,COc1ccccc1CC(=O)N1CCC(NCc2c[nH]nc2C)CC1,-1.94%
15,CC(C)Cc1noc(CN2CCN(CCO)CC2)n1,1.51%
16,COc1cccc(CN(C)C(=O)CN2CC(n3nc(C)cc3C)C2)c1,0.521%
17,CCc1noc(C)c1C(=O)N1CCCC1Cn1nc(C)cc1C (stereo not given),-1.52%
18,COc1ccc(CN(C)C(=O)CCc2c(C)nc(C)[nH]c2=O)cc1OC,-3.92%
19,Cc1cc(N2CCCN(C(=O)Cc3ccc(O)c(Cl)c3)CC2)ccn1,-3.37%
20,Cc1ccc2nc(C3CCN(CCO)CC3)nn2c1,6.44%

row,SMILES,Percent Effect
1,Cc1ccsc1C(=O)N1CC(C(=O)N2CCOCC2)C2(CCOCC2)C1 (stereo not given),117%
2,Cc1ccccc1C(=O)NCc1ccc(N2CCNC(=O)C2)cc1,-9.32%
3,CC1CCN(S(=O)(=O)NCCCn2cncn2)CC1,3.29%
4,CCN(Cc1ccc2c(c1)OCO2)C(=O)NC(C)Cn1cccn1 (stereo not given),2.96%
5,CCN(CC)C(=O)CCc1c(C)nc2cc(O)nn2c1C,-288%
6,CC(C)NC(=O)[C@@H]1C[C@H](N)CN1C(=O)c1cc2ccccc2[nH]c1=O,-9.81%
7,CCc1ccc(NC(=O)N2C[C@H]3C[C@H](C(=O)NC)[C@@H](C2)O3)cc1,6.04%
8,CCN1CC2(CCNCC2)COc2ccccc2S1(=O)=O,7.12%
9,CN1CCc2cc(C(CNS(=O)(=O)c3cccs3)N3CCCC3)ccc21 (stereo not given),7.05%
10,CC(NC(=O)N(C)Cc1ccc(Cl)s1)c1ccccn1 (stereo not given),9.06%
11,O=c1oc(-c2cccs2)nn1CC(O)c1ccccc1 (stereo not given),-5.55%
12,Cc1cc(NC(=O)NCc2ccccc2OC(F)F)n(C)n1,5.29%
13,O=C(Cn1ccc2ccccc21)NCc1ccc(C(=O)O)cc1,10.1%
14,CCCNC(=O)Cn1nc(C(C)C)c2cnn(C(C)(C)C)c2c1=O,-13.9%
15,Cc1ccc(CNCc2nnc3n2CCCC3C(F)(F)F)s1 (stereo not given),-7.92%
16,CCn1c(Cn2cncn2)nnc1C1CCN(Cc2ccncc2)CC1,-3.24%
17,CC(=O)c1cc(CC(=O)NCc2ccc(CN(C)C)cc2)cs1,-1.37%
18,CN(Cc1ccsc1)C(=O)CN1CCCC1Cn1cccn1 (stereo not given),2.08%
19,c1cnnc(N2CCCC2CNCc2nc3ccccc3o2)c1 (stereo not given),-3.71%
20,CCN1C[C@@H]2[C@@H](OC)CCN(S(=O)(=O)c3ccccc3)[C@@H]2C1,3.6%

# Molecular target: Sialic acid-binding Ig-like lectin 9 (Homo sapiens) (UniProt Q9Y336)
# Sequence (Q9Y336 whole entry): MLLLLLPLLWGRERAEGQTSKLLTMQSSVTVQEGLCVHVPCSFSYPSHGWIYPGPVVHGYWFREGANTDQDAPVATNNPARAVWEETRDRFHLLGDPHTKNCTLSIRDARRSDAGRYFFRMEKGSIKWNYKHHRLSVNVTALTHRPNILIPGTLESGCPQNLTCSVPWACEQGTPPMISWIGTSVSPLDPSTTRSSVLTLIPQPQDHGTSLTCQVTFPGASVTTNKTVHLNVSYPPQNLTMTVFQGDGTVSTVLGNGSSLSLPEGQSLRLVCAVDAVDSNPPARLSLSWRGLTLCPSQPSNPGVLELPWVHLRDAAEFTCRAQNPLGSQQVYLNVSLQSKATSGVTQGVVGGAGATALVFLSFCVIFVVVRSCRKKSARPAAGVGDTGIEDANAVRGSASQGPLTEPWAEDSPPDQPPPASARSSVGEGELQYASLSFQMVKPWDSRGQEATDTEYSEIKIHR
# Experiment: Hs-Siglec9 ALPHAscreen SOP 20170721
# Design: scale not given: direction of the effect not stated beside the values
# Settings: 10 µM
row,SMILES,Percent Effect
1,Cc1cccc(N2CC[C@@H]3CN(C(=O)c4ccco4)CCO[C@@H]3C2)n1,3.1%
2,CCC1=N[C@@]2(CC[C@@H]3CN(CC(=O)N(C)C)C[C@@H]32)C(=O)N1CC1CC1,-0.307%
3,CCCC(NC(=O)c1ccc(OC)cc1F)c1nnn[nH]1 (stereo not given),11.5%
4,Cc1noc(C(C)N2CCN(CC(=O)N3CCOCC3)CC2)n1 (stereo not given),-5.34%
5,c1ccc(CN2CCCC2Cn2cncn2)nc1 (stereo not given),6.27%
6,O=C(c1ccno1)N1CC[C@@H]2O[C@@H](COCCN3CCCC3)CC[C@@H]21,-3.29%
7,CCOc1ccnc(N2CCN(C(=O)c3cccnc3O)CC2)n1,2.97%
8,CC(C)(C(=O)NCC(N)=O)c1ccccc1F,-6.27%
9,CCOc1ncccc1C(=O)N(C)Cc1ncc(C)c(OC)c1C,-3.9%
10,Cc1cccc(C(=O)N2C[C@@H]3CCN(c4cccnc4)C[C@@H]3C2)c1,-2.65%
11,CC(OCC(F)(F)F)C(=O)Nc1ccc(-n2cncn2)nc1 (stereo not given),-9.5%
12,Cc1noc(C)c1-c1cncc(C2CCCN2Cc2ccncc2)n1 (stereo not given),8.81%
13,C=C(C)CN(Cc1cccc(O)c1)C1CCC(O)CC1 (stereo not given),6.05%
14,COc1ccccc1CC(=O)N1CCC(NCc2c[nH]nc2C)CC1,-8.2%
15,CC(C)Cc1noc(CN2CCN(CCO)CC2)n1,-0.0672%
16,COc1cccc(CN(C)C(=O)CN2CC(n3nc(C)cc3C)C2)c1,-5.84%
17,CCc1noc(C)c1C(=O)N1CCCC1Cn1nc(C)cc1C (stereo not given),-4.06%
18,COc1ccc(CN(C)C(=O)CCc2c(C)nc(C)[nH]c2=O)cc1OC,5.86%
19,Cc1cc(N2CCCN(C(=O)Cc3ccc(O)c(Cl)c3)CC2)ccn1,6.51%
20,Cc1ccc2nc(C3CCN(CCO)CC3)nn2c1,9.27%

row,SMILES,Percent Effect
1,Cc1ccsc1C(=O)N1CC(C(=O)N2CCOCC2)C2(CCOCC2)C1 (stereo not given),-9.65%
2,Cc1ccccc1C(=O)NCc1ccc(N2CCNC(=O)C2)cc1,6.76%
3,CC1CCN(S(=O)(=O)NCCCn2cncn2)CC1,1.98%
4,CCN(Cc1ccc2c(c1)OCO2)C(=O)NC(C)Cn1cccn1 (stereo not given),-4.68%
5,CCN(CC)C(=O)CCc1c(C)nc2cc(O)nn2c1C,0.0855%
6,CC(C)NC(=O)[C@@H]1C[C@H](N)CN1C(=O)c1cc2ccccc2[nH]c1=O,9.13%
7,CCc1ccc(NC(=O)N2C[C@H]3C[C@H](C(=O)NC)[C@@H](C2)O3)cc1,-3.01%
8,CCN1CC2(CCNCC2)COc2ccccc2S1(=O)=O,3.15%
9,CN1CCc2cc(C(CNS(=O)(=O)c3cccs3)N3CCCC3)ccc21 (stereo not given),-7.92%
10,CC(NC(=O)N(C)Cc1ccc(Cl)s1)c1ccccn1 (stereo not given),-0.224%
11,O=c1oc(-c2cccs2)nn1CC(O)c1ccccc1 (stereo not given),2.71%
12,Cc1cc(NC(=O)NCc2ccccc2OC(F)F)n(C)n1,-4.29%
13,O=C(Cn1ccc2ccccc21)NCc1ccc(C(=O)O)cc1,1.77%
14,CCCNC(=O)Cn1nc(C(C)C)c2cnn(C(C)(C)C)c2c1=O,4.27%
15,Cc1ccc(CNCc2nnc3n2CCCC3C(F)(F)F)s1 (stereo not given),8.27%
16,CCn1c(Cn2cncn2)nnc1C1CCN(Cc2ccncc2)CC1,1.13%
17,CC(=O)c1cc(CC(=O)NCc2ccc(CN(C)C)cc2)cs1,9.94%
18,CN(Cc1ccsc1)C(=O)CN1CCCC1Cn1cccn1 (stereo not given),-4.38%
19,c1cnnc(N2CCCC2CNCc2nc3ccccc3o2)c1 (stereo not given),10.3%
20,CCN1C[C@@H]2[C@@H](OC)CCN(S(=O)(=O)c3ccccc3)[C@@H]2C1,-7.4%
